Several values for one entry are separate records, joined by “and”; a condition that tells them apart may be missing. Equal values may be shown once. This is part of a sample that, as a whole, favours compounds with a hit. Of some 79,000 tested, about 15% had one in any assay. Where a structure was tested more than once in an assay, its records may differ in their call. Activity calls are given as the source filed them. No stated cut-off is given here; in the data, active means growth inhibition above about 70%; inactive means the rest.
How the values were obtained:
[1] = NCI Yeast Anticancer Drug Screen. Data for the rad52 strain (AID 147);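 further: 0% = growth of vehicle-treated control cultures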; details: S. cerevisiae rad52 mutant growth inhibition, stronger effect = higher value
Procedure, shortened: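 Read-out: growth inhibition versus vehicle-treated controls. Cells were a DNA repair-deficient yeast strain treated with compounds.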

[2] = NCI Yeast Anticancer Drug Screen. Data for the wt1 strain (AID 149);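 further: 0% = growth of vehicle-treated wt1 cultures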; details: S. cerevisiae wt1 strain (SPY 50644) growth inhibition, stronger effect = higher value
Procedure, shortened: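 Each compound is tested on wt1 yeast and the loss of growth versus vehicle gives the inhibition value.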

[3] = NCI Yeast Anticancer Drug Screen. Data for the mgt1 strain (AID 153); details: S. cerevisiae mgt1 mutant growth inhibition, stronger effect = higher value
Procedure, shortened: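 mgt1 yeast grown with test compound; read-out is growth inhibition versus vehicle-treated cultures.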

[4] = NCI Yeast Anticancer Drug Screen. Data for the rad50 strain (AID 155);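 further: 0% = growth of vehicle-only cultures of the same strain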; details: S. cerevisiae rad50 strain growth inhibition, stronger effect = higher value
Procedure, shortened: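 Vehicle-treated cultures provide the reference for the growth inhibition reported for compound-exposed, repair-deficient yeast.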

[5] = NCI Yeast Anticancer Drug Screen. Data for the mec2-1 strain (AID 157); details: S. cerevisiae mec2-1 strain, stronger effect = higher value
Procedure, shortened: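 Yeast mec2-1 mutant treated with compound. Readout: growth inhibition vs vehicle controls.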

[6] = NCI Yeast Anticancer Drug Screen. Data for the rad14 strain (AID 159);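 further: 0% = growth of vehicle-treated control cultures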; details: S. cerevisiae rad14 strain growth inhibition, stronger effect = higher value
Procedure, shortened: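 Inhibition of growth is reported for a repair-deficient yeast mutant following compound treatment, calculated relative to cultures that received vehicle.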

[7] = NCI Yeast Anticancer Drug Screen. Data for the sgs1 mgt1 strain (AID 161);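 further: 0% = growth of cultures given vehicle only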; details: S. cerevisiae sgs1 mgt1 strain, stronger effect = higher value
Procedure, shortened: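 Inhibition of yeast growth, normalised to vehicle-treated controls, is reported for a strain bearing genetic alterations in DNA damage repair.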

[8] = NCI Yeast Anticancer Drug Screen. Data for the cln2 rad14 strain (AID 165);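 further: 0% = growth equal to vehicle treated cultures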; details: S. cerevisiae cln2 rad14 strain, stronger effect = higher value
Procedure, shortened: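 cln2 rad14 yeast strain; compound exposure; growth inhibition read vs vehicle controls.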

[9] = NCI Yeast Anticancer Drug Screen. Data for the bub3 strain (AID 167); details: S. cerevisiae bub3 mutant strain, stronger effect = higher value
Procedure, shortened: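 Mutant yeast screening strain plus compound; vehicle-treated cultures serve as the 0% inhibition reference.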

[10] = NCI Yeast Anticancer Drug Screen. Data for the wt2 strain (AID 169); details: S. cerevisiae wt2 strain growth inhibition, stronger effect = higher value
Procedure, shortened: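 Read-out: growth inhibition versus vehicle-treated control cultures after compound exposure of the yeast strain.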

[11] = NCI Yeast Anticancer Drug Screen. Data for the mlh1 strain (AID 171);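 further: 0% = growth of vehicle-treated control cultures of the same strain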; details: S. cerevisiae mlh1 strain growth inhibition, stronger effect = higher value
Procedure, shortened: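 Read-out: growth inhibition versus vehicle controls. Strain: engineered yeast with a defined DNA repair or cell cycle defect, compound-treated.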

[12] = NCI Yeast Anticancer Drug Screen. Data for the sgs1 strain (AID 173);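 further: 0% = growth of vehicle-only control cultures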; details: S. cerevisiae sgs1 mutant, stronger effect = higher value
Procedure, shortened: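 Read-out: yeast growth inhibition relative to vehicle controls, following compound exposure of a strain with a defined DNA repair/cell cycle alteration.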

[13] = NCI Yeast Anticancer Drug Screen. Data for the mlh1 rad18 strain (AID 175); details: S. cerevisiae mlh1 rad18 strain growth inhibition, stronger effect = higher value
Procedure, shortened: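 Yeast w/ defined DNA-repair lesions; compound exposure; growth vs vehicle controls → % inhibition.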

[14] = NCI Yeast Anticancer Drug Screen. Data for the rad18 strain (AID 177); details: S. cerevisiae rad18 mutant growth inhibition, stronger effect = higher value
Procedure, shortened: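 Readout: growth inhibition vs vehicle controls. Cells: genetically altered yeast strain, DNA repair defect.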

[15] = NCI Yeast Anticancer Drug Screen. Data for the rad50EPP+ strain (AID 151);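 further: 0% = growth of vehicle-treated control cultures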; details: S. cerevisiae rad50 mutant strain, stronger effect = higher value
Procedure, shortened: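 Growth inhibition read against vehicle controls in rad50EPP+ yeast, a strain altered in DNA damage repair, after compound exposure.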

[16] = at 5.0 µM (retest, dose inferred, filed as 0.5)
[17] = at 50.0 µM (retest, dose inferred, filed as 5.0)

Measured: growth inhibition

Cc1ccc2c(c1N)C(=O)c1ccccc1C2=O
inactive: [1]; at 1.2 µM 8% | [1]; at 3.7 µM 22% | [1]; at 11.0 µM 47% | [2]; at 1.2 µM -3% | [2]; at 3.7 µM -1% | [2]; at 11.0 µM 6% | [2]; at 33.0 µM 5% | [2]; at 100.0 µM 5% | [3]; at 1.2 µM -3% | [3]; at 3.7 µM -3% | [3]; at 11.0 µM 6% | [3]; at 33.0 µM -8% | [3]; at 100.0 µM 6% | [4]; at 1.2 µM 5% | [4]; at 3.7 µM 19% | [4]; [16] 59% | [4]; at 11.0 µM 40% | [4]; at 33.0 µM 62% | [4]; at 50.0 µM 30.5% | [4]; at 100.0 µM 63% | [5]; at 1.2 µM 2% | [5]; at 3.7 µM 4% | [5]; [16] 8% | [5]; at 11.0 µM 8% | [5]; at 33.0 µM 11% | [5]; [17] 36% | [5]; at 50.0 µM 42% | [5]; at 100.0 µM 15% | [6]; at 1.2 µM 3% | [6]; at 3.7 µM 5% | [6]; at 11.0 µM 8% | [6]; at 33.0 µM 9% | [6]; at 100.0 µM 16% | [7]; [16] 7% | [7]; [17] 42% | [7]; at 50.0 µM 45.2% | [8]; [16] 6% | [8]; [17] 14% | [8]; at 50.0 µM 40.8% | [9]; at 1.2 µM 2% | [9]; at 3.7 µM 13% | [9]; [16] -9% | [9]; at 11.0 µM 31% | [9]; at 33.0 µM 37% | [9]; [17] 62% | [9]; at 50.0 µM 61.4% | [9]; at 100.0 µM 35% | [10]; at 1.2 µM -3% | [10]; at 3.7 µM 1% | [10]; at 11.0 µM 6% | [10]; at 33.0 µM 10% | [10]; at 100.0 µM 8% | [11]; at 1.2 µM -3% | [11]; at 3.7 µM -1% | [11]; at 11.0 µM 10% | [11]; at 33.0 µM 5% | [11]; at 100.0 µM 4% | [12]; at 1.2 µM -4% | [12]; at 3.7 µM -3% | [12]; at 11.0 µM 1% | [12]; at 33.0 µM 7% | [12]; at 100.0 µM 5% | [13]; [16] 15% | [13]; [17] 45% | [14]; at 1.2 µM -4% | [14]; at 3.7 µM 1% | [14]; at 11.0 µM 5% | [14]; at 33.0 µM 3% | [14]; at 100.0 µM 13%
active: [1]; at 33.0 µM 73% | [1]; at 100.0 µM 73% | [4]; [17] 91% | [13]; at 50.0 µM 71.8%

CCCCCCCCCCCCCCCCP(=O)(O)OP(=O)(O)OCC1OC(n2ccc(N)nc2=O)C(O)C1O (stereo not drawn)
inactive: [1]; at 1.2 µM 3% | [1]; at 3.7 µM 3% | [1]; at 11.0 µM 4% | [1]; at 33.0 µM 3% | [1]; at 100.0 µM 5% | [15]; at 1.2 µM 0% | [15]; at 3.7 µM -5% | [15]; at 11.0 µM -6% | [15]; at 33.0 µM -2% | [15]; at 100.0 µM 18% | [4]; at 1.2 µM 2% | [4]; at 3.7 µM 1% | [4]; [16] -13% | [4]; at 11.0 µM 2% | [4]; at 33.0 µM 0% | [4]; [17] 10% | [4]; at 100.0 µM 3% | [5]; at 1.2 µM -3% | [5]; at 3.7 µM -3% | [5]; [16] -9% | [5]; at 11.0 µM -4% | [5]; at 33.0 µM -5% | [5]; [17] -13% | [5]; at 100.0 µM -3% | [6]; at 1.2 µM -2% | [6]; at 3.7 µM -1% | [6]; at 11.0 µM -1% | [6]; at 33.0 µM -1%
80.7% (active) and -3.1% (inactive): [5]; at 50.0 µM
73.3% (active) and 8.3% (inactive): [4]; at 50.0 µM
